Rows were chosen to be rich in hits. Some 6.9% of all compounds tested hit in one or more screens of this group.
KB-V1 MDR tox – qHTS assay for MDR1-selective chemotherapeutics: Primary screen using the drug-selected MDR subline cells KB-V1; KB-V1 MDR cells viability, CellTiter-Glo, 72 h; Potency, µM (titrated, usually from 46.1 µM), hits mostly cytotoxic; actives 3.4% (n = 400,000); AID 1347076, 2019; note: potency is the fitted concentration of half-maximal effect; % is set by controls: 0 for no effect and ±100 for the full control effect; nearly all actives have a fitted effect of over 60% in size
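KB-V1, DMEM (no phenol red) + 10% FBS; cpd pin-transferred, titration series; 72 h, 37 degrees C; CellTiter-Glo, luminescence. Data normalized, curve-fit.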
Giardia kill – Small Molecules that selectively kill Giardia lamblia: qHTS. AID 540267, 2011. actives 0.15% (n = 340,000). Giardia lamblia trophozoite viability. activity change, % at 7.66 µM, hits read low; in the data active = activity change below about -80%; inconclusive = between about -30% and that limit;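 note: parasites exposed to compound for two days anaerobically before the ATP read; % is set by controls: 0 for no effect and ±100 for the full control effect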
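Giardia lamblia trophozoites (100 cells/well) were incubated with compounds for 48 h at 37 deg C under anaerobic conditions. Viability was read as ATP content by one-step luminescence after 15-30 min at room temperature.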
SW480 rereplic – A quantitative high throughput screen for small molecules that induce DNA re-replication in SW480 colon adenocarcinoma cells; SW480 DNA re-replication, Hoechst DNA content imaging, 48 h; Potency, µM (doses to about 46.1 µM), for inactives: at the highest dose re-replication activation, usual class: activators; actives 1.8% (n = 340,000); AID 624297, 2012; note: potency is the fitted concentration of half-maximal effect; % of control where 0% means no effect; nearly all actives have a fitted effect of over 55% in size
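First, 250 cells per well were seeded. Next, compound or vehicle (23 nL) was pinned in, plates sat 48 hr at 37 C. Finally Hoechst was added for 40 min before fluorescence scanning.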
KB-3-1 cytotox – qHTS assay for MDR1-selective chemotherapeutics: Primary screen using the parental adenocarcinoma cell KB-3-1 | KB-3-1 viability, CellTiter-Glo ATP luminescence, 72 h | Potency, µM (titrated, usually from 46.1 µM), actives largely listed as cytotoxic | actives 1.4% (n = 400,000) | AID 1347075, 2019; note: potency is the fitted concentration of half-maximal effect; % is set by controls: 0 for no effect and ±100 for the full control effect; nearly all actives have a fitted effect of over 60% in size
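Multi-concentration cytotoxicity screen in KB-3-1 cells grown in DMEM lacking phenol red with 10% FBS. After 72 h at 37 °C with compound, ATP-dependent luminescence was recorded.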
S-ASM inh – Inhibitors of Secretory Acid Sphingomyelinase (S-ASM): qHTS; Sphingomyelin phosphodiesterase (Homo sapiens), P17405; placental ASM, HMU-PC fluorogenic substrate, 60 min; Potency, µM (series often up to 57.5 µM), for the others: at the top dose activity change, negative = inhibition, hits mostly inhibitors; actives 0.006% (n = 340,000); AID 504937, 2011; note: potency is the fitted concentration of half-maximal effect
Target sequence (P17405 47-631 limits assumed): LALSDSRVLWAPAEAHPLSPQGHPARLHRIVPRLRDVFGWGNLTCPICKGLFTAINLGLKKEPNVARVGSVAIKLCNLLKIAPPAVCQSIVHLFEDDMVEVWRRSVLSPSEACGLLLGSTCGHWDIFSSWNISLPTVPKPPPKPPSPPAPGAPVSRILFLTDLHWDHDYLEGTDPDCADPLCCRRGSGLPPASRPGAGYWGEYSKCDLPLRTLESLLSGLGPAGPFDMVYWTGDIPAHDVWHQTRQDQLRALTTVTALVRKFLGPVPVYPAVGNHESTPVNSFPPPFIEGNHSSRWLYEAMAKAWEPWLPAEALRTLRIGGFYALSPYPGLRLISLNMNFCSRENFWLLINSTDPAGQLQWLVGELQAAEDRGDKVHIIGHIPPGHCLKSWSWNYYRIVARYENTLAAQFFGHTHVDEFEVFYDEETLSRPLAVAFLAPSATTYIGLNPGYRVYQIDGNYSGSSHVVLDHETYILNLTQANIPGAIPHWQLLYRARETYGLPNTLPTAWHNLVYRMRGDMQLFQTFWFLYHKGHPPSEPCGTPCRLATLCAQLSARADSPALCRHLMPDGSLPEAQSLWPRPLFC
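Fluorescence read-out (Ex 386 nm, Em 447 nm) after stopping the reaction at pH 10. Enzyme: ASM from human placenta; substrate HMU-PC0, 9 uM final; 60 min, 37 °C. Compound preincubation 10 min, ambient temperature.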
MCF10A rerep – A quantitative high throughput screen for small molecules that induce DNA re-replication in MCF 10a normal breast cells; Potency, µM (top dose mostly 46.1 µM), without a hit: at the top dose activity, positive = re-replication, actives largely listed as activators; MCF 10A DNA re-replication, Hoechst nuclear intensity, 48 h; actives 2.9% (n = 350,000); note: potency is the fitted concentration of half-maximal effect; % of control where 0% means no effect; nearly all actives have a fitted effect of over 50% in size
* hit, by the source's call; i = inactive; ? = inconclusive; · = no result given; ! = repeats disagree. Unless noted, calls come from the whole dose curve; as a rule, active = well fitted curve in the direction sought with a large enough effect; inconclusive = small, poorly fitted or top-dose-only effect, or another doubt; inactive = no such curve, though single readings can be large; an effect the other way counts as inactive or inconclusive.

SMILES	KB-V1 MDR tox	Giardia kill	SW480 rereplic	KB-3-1 cytotox	S-ASM inh	MCF10A rerep
CC1(C)CC2(C)OC(=N)C1(C#N)C2(C#N)C#N (centres undefined)	i	-24	5%	i	4%	23µM*
CC1CCc2nc(/C(C#N)=C/c3cccnc3)sc2C1 (centres undefined)	?	-10	?	i	293%	21µM*
COc1cc(-c2nc3c(c(C)nn3-c3ccccc3)c3cc(OC)c(OC)cc23)ccc1O	?	22	16%	?	276%	13µM*
COc1ccc(NC(=O)CNC(=O)C23CC4CC(CC(C4)C2)C3)c(OC)c1	i	0	4.6µM*	i	-2%	-22%
COc1ccc(OC)c(Nc2cc(C)c3ccccc3n2)c1	i	-14	28%	i	45%	?
CCOc1ccccc1N1CC(C(=O)NCCC2=CCCCC2)CC1=O (centres undefined)	i	-2	-63%	i	4%	-9%
Cc1ccc(-n2cc(CN3CCN(c4ccccn4)CC3)c(-c3ccc(F)cc3)n2)cc1	?	8	?	?	-9%	18µM*
Cc1nn(-c2ccc(F)cc2)c(Cl)c1/C=C/C(=O)N1CCNC(=O)C1	i	21	-26%	i	-1%	1%
CC1=NN(C(=O)c2ccc(Cn3nc(C)c([N+](=O)[O-])c3C)cc2)C(O)(C(F)(F)F)C1 (centres undefined)	9.2µM*	-3	16%	i	6%	?
NC(N)=N/N=C/c1ccc(OCc2ccccc2Cl)cc1	i	16	13µM*	?	?	-1%
Cc1ccc2nc(-c3ccc(SCC(=O)Nc4nc(C)cs4)nc3)[nH]c2c1	i	-28	8%	?	10%	?
C=CCNC(=O)c1onc(CCl)c1C(=O)OC	?	-11	?	?	4%	18µM*
COc1ccc(-n2ccn3c(CC(C)(C)CC(=O)O)nnc3c2=O)cc1	i	·	·	i	·	·
COCCn1c(SCC(=O)c2c[nH]c3ccccc23)nc2cc(C(=O)NCC(C)C)ccc2c1=O	i	·	·	i	·	·
COc1ccc(/C=C/C(=O)NC(=S)NNC(=O)c2cnccn2)cc1	?	-28	6%	?	0%	-5%
Cc1cc(C)c(NC(=O)CSc2nnc(CN3CCOCC3)n2C)c(C)c1	i	9	29µM*	i	7%	-3%
CCCn1c(=N)n(CC(=O)c2ccc([N+](=O)[O-])cc2)c2ccccc21	?	11	-3%	?	-3%	15µM*
O=C(/C=C/c1ccccc1)NC(NC(=S)Nc1ccc(Cl)cc1)C(Cl)(Cl)Cl (centres undefined)	?	25	?	?	-3%	16µM*
Fc1ccccc1/C=N/NC(=S)Nc1ccc(Cl)cc1Cl	1.5µM*	-7	3.3µM*	8.2µM*	0%	?
Cc1ccccc1NCc1ccccc1O	i	4	-6%	i	-1%	0%
Cc1cc(N2CCN(Cc3cn(C)nc3-c3cccc(Cl)c3)CC2)cc(C)n1	?	-9	23µM*	9.2µM*	7%	?
COc1ccc(-n2cnnc2SCC(=O)NC2CC2)cc1	i	·	·	i	·	·
CCn1c(SCc2nc3ccccc3[nH]2)nnc1-c1ccc(OC)cc1	10µM*	3	-16%	i	2%	3%
Cc1c(C(=O)NCc2ccc(Cl)c(Cl)c2)sc(=O)n1Cc1cccc(F)c1	?	·	·	i	·	·
CCc1nnc(NC(=O)c2nc(S(=O)(=O)Cc3cccc(C)c3)ncc2Cl)s1	?	-11	5.8µM*	21µM*	-6%	?

Screens (PubChem BioAssay)
